# According to PubChem BioAssay (NCATS):
# Records with an inconclusive call do not appear. Active and inactive are the calls of the source. The call rests on the fitted dose curve; in most records, active means well fitted inhibition curve with a large enough effect; inconclusive means small, poorly fitted or top-dose-only effect, or effect the other way; inactive means flat fitted curve, though single readings scatter.
# Assay: qHTS for Inhibitors of Plasmodium falciparum (GB4) proliferation (AID 504315);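 further: 0% = DMSO vehicle and -100% = 0.29 µM artemisinin control; nearly all actives have a fitted effect of over 50% in size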
# Settings: P. falciparum GB4 in erythrocytes, SYBR Green DNA, 72 h; series mostly up to 6.7 µM; activity change, negative = inhibition: at the top concentration
# Excerpt: Plasmodium falciparum is a virulent malarial parasite that kills 1-2 million people worldwide each year. Malaria not only inflicts tremendous suffering and morbidity on the human population, but has dramatically influenced the course of civilization with profound sociological and economic implications (Shah, S. 2010). Transmitted by mosquitoes, the sporozoite form of the parasite enters the blood stream to infect hepatocytes, where they become merozoites that infect red blood cells (erythrocytes). Within erythrocytes, merozoites begin a […] cycle of growth and division, after which the parasite is released to infect new red blood cells. Gametocytes, which form within erythrocytes as well, circulate in the bloodstream and are ingested by the mosquito, thereby completing the life cycle (see CDC website). To profile malarial lines for differential chemical responses and to identify inhibitors of malarial growth, an assay that measures P. falciparum growth and replication within erythrocytes was employed. This assay uses a DNA binding fluorescent dye (SYBR Green) to detect parasite DNA following cell lysis. Because mature erythrocytes lack DNA, only Plasmodium-derived DNA is detected. The P. falciparum line cp250, derived from a malarial isolate from Cambodia, (Mu, J., et al. 2010) was added to the panel of lines, Dd2, HB3, 7G8 and GB4 in this study. Laboratory of Assay Development and Screening Technology [ADST] and NIH Chemical Genomics Center [NCGC] Boston University, Chemistry Department, Center for Chemical Methodology and Library Development [CMLD-BU] NIH National Institute of Allergy and Infectious Diseases [NIAID]
# ADST Assay Protocol Summary: The 1536-well SYBR Green viability assay was based on the method of Bennett et al (2004) and described previously in 1536-well format (Yuan J., et al. 2009). For screening 3 ul culture medium was dispensed into 1536 well black clear bottom plates (Aurora Biotechnologies) using a Multidrop Combi (Thermo Fisher Scientific Inc.), 23 nL compounds in DMSO were added by a pin transfer (Cleveland, P.H. and Koutz, P.J, 2005) using a pin tool-based delivery system (Kalypsys), and 5 ul of erythrocytes infected with P. falciparum one of five lines (cp250, Dd2, HB3, 7G8 or GB4, 0.3% parasitemia, 2.5% hematocrit final concentration) were added. The plates were incubated at 37C in a humidified incubator in 5% CO2 for 72 h, and 2 ul lysis buffer (20 mM Tris HCl, 10 mM EDTA, 0.16% saponin, 1.6% triton X, 10X SYBR Green I (supplied as 10,000X final concentration by Invitrogen) was added to each well. The plates were mixed for 25 sec with gentle shaking and incubated overnight at room temperature in the dark. The following morning, fluorescence intensity at 485(14) nm excitation and 535(25) nm emission wavelengths was measured on an EnVision (Perkin Elmer) plate reader. Plate reads were normalized relative to the control inhibitor (0.29 uM artemisinin) and vehicle (DMSO) wells present on each plate and then corrected by an algorithm using vehicle-only control plates at the beginning and end of the compound plate stack. References Shah, S. (2010). The Fever: how malaria has ruled humankind for 500,000 years. New York, Sarah Crichton Books. CDC web site, http://www.cdc.gov/malaria/about/biology/index.html Mu, J., Myers, R.A., Jiang, H., Liu, S., Ricklefs, S., Waisberg, M., Chotivanich, K., Wilairatana, P., Krudsood, S., White, N.J., et Plasmodium falciparum genome-wide scans for positive selection, recombination hot spots and resistance to antimalarial drugs Nature Genetics 2010, 42, pp 268-271 Bennett TN, Paguio, M., Gligorijevic, B., Seudieu, C., Kosar, A. D., Davidson, E., and Roepe, P. D. Novel, rapid, and inexpensive cell-based quantification of antimalarial drug efficacy Antimicrobial Agents Chemother. 2004, 48(5): pp 1807-10 Yuan J, Johnson RL, Huang RL, Wichterman J, Jiang HY, Hayton K, Fidock DA, Wellems TE, Inglese J, Austin CP, Su XZ. […]
SMILES,"activity change, negative = inhibition",outcome
C=C(C)C(=O)CP(=O)(OCC)OCC,13.1% (inactive),
CC(=O)[C@]12C[C@]3(C)CCCN(C(=O)N[C@@H]1c1ccccc1)C32 (stereo partly drawn),-1.97% (inactive),
COC(=O)[C@@H]1[C@@H](c2ccccc2)[C@H]2C(=O)c3c(OC)cc(OC)cc3O[C@@]12c1ccc(OC)cc1,-3.85% (inactive),
COC(=O)[C@@]1(C=C2c3ccccc3[C@@H](OC)[C@@H]2C)[C@@H]2Oc3ccccc3[C@@H]21,3.21% (inactive),
CCOC(=O)[C@@]12C3[C@@H](CCN3C(=O)N[C@@H]1c1ccccc1)[C@@H]2C (stereo partly drawn),-6.73% (inactive),
CCOC(=O)[C@]12C[C@@H]3OCCN(C(=O)N[C@@H]1c1ccccc1)[C@@H]32,2.07% (inactive),
COC(=O)[C@@]12Cc3ccccc3[C@H]1C[C@H](C)[C@@H](C)N2C(=O)C(F)(F)F,-9.72% (inactive),
COC(=O)C1=NN=C(C(=O)OC)[C@@]2(C)c3ccccc3NC12 (stereo partly drawn),12.5% (inactive),
COC(=O)C1(C)C2CC(C)C(c3ccccc32)N1C(=O)C(F)(F)F (stereo not drawn),3.3% (inactive),
COC(=O)C1=C2CCO[C@H]2[C@@H]2[C@@H](C)[C@H](OC)c3ccccc3[C@@H]12,-3.26% (inactive),
CCOC(=O)[C@]12C[C@]3(OC)CCN(C(=O)N[C@@H]1c1ccccc1)[C@@H]32,0.446% (inactive),
CC(=O)[C@]12[C@H](c3ccccc3)[C@@H]3CCN(C(=O)N[C@H]1c1ccccc1)[C@@]32C,1.03% (inactive),
COC(=O)C1=C2CCCO[C@H]2[C@@H]2[C@@H](C)[C@H](OC)c3ccccc3[C@@H]12,4% (inactive),
COC(=O)C1=C[C@H]([C@@H](C)[C@H](OC)c2ccccc2Br)[C@H]2[C@H]1c1ccccc1N2C,-4.34% (inactive),
CC(=O)[C@]12C[C@@H]3CCCN(C(=O)N[C@@H]1c1ccccc1)[C@@H]32,0.674% (inactive),
C=C1[C@@H]2CCN3C(=O)N[C@@H](c4ccccc4)[C@@]1(C(=O)OCC)C23 (stereo partly drawn),-1.09% (inactive),
COC(=O)C1C2CC(C)C(c3ccccc32)N1C(=O)C(F)(F)F (stereo not drawn),,inactive
CCOC(=O)[C@]12C[C@]3(C)CCN(C(=O)N[C@@H]1c1ccccc1)[C@@H]32,8.41% (inactive),
COC(=O)[C@]12C[C@@H]3CCN(C(=O)N[C@@H]1c1ccccc1)[C@@]32C,-4.75% (inactive),
COC(=O)C1=C2CCO[C@@H]2[C@H]2[C@@H](C)[C@H](OC)c3ccccc3[C@H]12,-8.33% (inactive),
COC(=O)[C@@]1(C=C2c3ccc(F)cc3[C@@H](OC)[C@@H]2C)[C@@H]2c3ccccc3O[C@@H]21,-14.4% (inactive),
COC(=O)C12CC3=CCC4C(=O)N(c5ccccc5)C(=O)C4C3Cc3ccccc3[C@H]1CNC2=O (stereo partly drawn),-11.4% (inactive),
CCC[C@]12CCN3C(=O)N[C@@H](c4ccccc4)[C@](C(=O)OCC)(C1)[C@H]32,-3.65% (inactive),
CO[C@@H]1c2ccccc2[C@H]2C(C(=O)O)c3c(n(C)c4ccccc34)[C@H]2[C@H]1C (stereo partly drawn),-11.2% (inactive),
COC(=O)[C@@]1(C=C2c3ccc(F)cc3[C@@H](OC)[C@@H]2C)[C@@H]2Oc3ccccc3[C@@H]21,-10.1% (inactive),
CCOC(=O)[C@]12C[C@]3(C)CCCN(C(=O)N[C@@H]1c1ccccc1)[C@@H]32,11.4% (inactive),
CCOC(=O)[C@]12C[C@@H]3CCN(C(=O)N(C(C)=O)[C@@H]1c1ccccc1)[C@@H]32,-7.45% (inactive),
COC(=O)[C@@]1(C=C[C@@H](C)[C@H](OC)c2ccccc2Br)[C@@H]2Oc3ccccc3[C@@H]21,-5.06% (inactive),
